Data reported in publication PMC5540273 (PLoS ONE, 2017).

System: LATS1
Settings: concentration: 1 μM, replicates: in singlicate; n = 1
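Further: KINOMEscan kinase panel screen.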

| SMILES | %Inh [%] |
| --- | --- |
| CSc1ccc(-c2cc3ncnc(SCC(=O)O)c3s2)cc1 | 7 |
| COc1ccc(Nc2nccc(N3CCC(NC(=O)Nc4cc(C)ccc4C)C3)n2)cc1 (centres unmarked) [GSK1379741] | 0 |
| Nc1nc(-c2ccc3c(N)n[nH]c3c2)cc(N2CCCC2)n1 [GSK2227430] | 0 |
| c1ccc(-c2n[nH]cc2-c2ccnc3ccccc23)nc1 [GW271431] | 0 |
| O=C1NC(=O)C(N2CCc3ccccc32)=C1c1cccc(Cl)c1 [SB-408010] | 0 |
| COc1ccc(Nc2ncc(C#N)c(Nc3ccccc3C(N)=O)n2)cc1N1CCN(C)CC1.Cl [GSK1558669] | 78 |
| Cc1ccc(NC(=O)c2ccnc(N3CCN(C)CC3)c2)cc1-c1ccc(C(=O)NCC2CC2)cc1 [GW775604] | 0 |
| Cc1nnc(-c2ccc3occ(-c4ccc(C(C)O)cc4)c3c2)o1 (centres unmarked) | 15 |
| COc1ccc(COc2cc(-n3cnc4ccccc43)sc2C(N)=O)cc1 [GSK1024304] | 0 |
| CCc1nc(-c2cccc(C)c2)c(-c2ccnc(NCc3ccccc3)c2)s1 | 21 |
| NS(=O)(=O)c1cccc(-c2ccc3nccc(-c4cccc(S(N)(=O)=O)c4)c3c2)c1 [GW867253] | 0 |
| Cc1cccc(-c2nc(Nc3ccc4ncsc4c3)c3ccccc3n2)n1 [GW867588] | 2 |
| CC(C)Oc1ccc2c(-c3ccnc(Nc4ccc(N5CCN(C)CC5)cc4)n3)cnn2n1 [GW696155] | 0 |
| CN(C(=O)c1ccc(-c2cc(-c3c[nH]nc3-c3ccccn3)ccn2)cc1)C1CCOCC1 [GW810083] | 0 |
| COc1cc(Nc2nccc(N3CCC(NC(=O)c4cccc(NC(C)=O)c4)C3)n2)cc(OC)c1OC (centres unmarked) [GSK1379754] | 0 |
| O=C(NCCCN1CCOCC1)c1cccc(Nc2nccc(Nc3ccc(Oc4ccccc4)cc3)n2)c1 [GW663929] | 0 |
| COc1cc2c(cc1OC[C@@H](O)CO)ncc1c3ccc(C#N)cc3[nH]c21 | 0 |

| SMILES | %Inh [%] |
| --- | --- |
| COc1ccc(CNC(=O)NC2CCN(c3ccnc(Nc4ccc(OC)cc4)n3)C2)cc1 (centres unmarked) [GSK1379727] | 6 |
| COc1ccc(S(=O)(=O)NC2CCN(c3cc(C)nc(Nc4cccc(C#N)c4)n3)CC2)cc1.O=C(O)C(F)(F)F [GSK1653539] | 0 |
| N#Cc1ccc(-c2cc(-c3c[nH]nc3-c3ccccn3)ccn2)cc1 [GW693028] | 0 |
| c1ccc(-c2cc(-c3c[nH]nc3-c3ccccn3)ccn2)cc1 [GW576604] | 0 |
| NCC(NC(=O)c1cc(-c2cn[nH]c2)c(-c2ccnc3[nH]ccc23)s1)c1ccccc1.O=C(O)C(F)(F)F.O=C(O)C(F)(F)F (centres unmarked) [GSK1325775] | 59 |
| Cn1cc(-c2ccc3c(c2)CCN3C(=O)Cc2ccccc2Cl)c2c(N)ncnc21 [GSK2608885] | 15 |
| O=c1cc(N2CCOCC2)nc2n(Cc3cccc(Cl)c3Cl)c(C3CC3)nn12 [GSK2358994] | 0 |
| COc1cc2c(cc1OCCN1CCN(C)CC1)ncc1c3ccc(C#N)cc3[nH]c21 | 0 |
| Cl.Nc1ncnc2occ(-c3ccc(NC(=O)Nc4cc(C(F)(F)F)ccc4F)cc3)c12 [SB-707548] | 0 |
| O=C1Cc2cc(Nc3nc(NCc4cccc(S(=O)(=O)C(F)(F)F)c4)ncc3C(F)(F)F)ccc2N1 | 11 |
| Cc1nnc(-c2ccc(C)c(-c3ccc(C(=O)Nc4ccc(NS(C)(=O)=O)cc4)cc3)c2)o1 [GW702865] | 0 |
| O=c1cc(N2CCOCC2)nc2n(Cc3cccc(F)c3)ccn12 [GSK2297430] | 0 |
| COc1ccc(Nc2nccc(N3CCC(NC(=O)Nc4cccc(C(C)=O)c4)C3)n2)cc1 (centres unmarked) [GSK1379731] | 0 |
| CCCCCc1nc2c(N)ncnc2n1CCCCC [SKF-97255] | 0 |
| Nc1nccc(-c2c(-c3ccc(F)cc3)ncn2C2CCN(CC(F)(F)F)CC2)n1 [SB-236560] | 0 |
| Fc1ccc(-c2ncn(CCCN3CCOCC3)c2-c2cccnc2)cc1 [SB-211743] | 9 |
| O=C(Nc1cccc(-c2nn3ncccc3c2-c2ccnc(Nc3cccc(C(F)(F)F)c3)n2)c1)c1c(F)cccc1F [GSK299495] | 13 |

System: LATS2
Settings: concentration: 1 μM, replicates: in singlicate; n = 1

| SMILES | %Inh [%] |
| --- | --- |
| CSc1ccc(-c2cc3ncnc(SCC(=O)O)c3s2)cc1 | 4 |
| COc1ccc(Nc2nccc(N3CCC(NC(=O)Nc4cc(C)ccc4C)C3)n2)cc1 (centres unmarked) [GSK1379741] | 0 |
| Nc1nc(-c2ccc3c(N)n[nH]c3c2)cc(N2CCCC2)n1 [GSK2227430] | 5 |
| c1ccc(-c2n[nH]cc2-c2ccnc3ccccc23)nc1 [GW271431] | 4 |
| O=C1NC(=O)C(N2CCc3ccccc32)=C1c1cccc(Cl)c1 [SB-408010] | 10 |
| COc1ccc(Nc2ncc(C#N)c(Nc3ccccc3C(N)=O)n2)cc1N1CCN(C)CC1.Cl [GSK1558669] | 98.9 |
| Cc1ccc(NC(=O)c2ccnc(N3CCN(C)CC3)c2)cc1-c1ccc(C(=O)NCC2CC2)cc1 [GW775604] | 0 |
| Cc1nnc(-c2ccc3occ(-c4ccc(C(C)O)cc4)c3c2)o1 (centres unmarked) | 12 |
| COc1ccc(COc2cc(-n3cnc4ccccc43)sc2C(N)=O)cc1 [GSK1024304] | 0 |
| CCc1nc(-c2cccc(C)c2)c(-c2ccnc(NCc3ccccc3)c2)s1 | 0 |
| NS(=O)(=O)c1cccc(-c2ccc3nccc(-c4cccc(S(N)(=O)=O)c4)c3c2)c1 [GW867253] | 0 |
| Cc1cccc(-c2nc(Nc3ccc4ncsc4c3)c3ccccc3n2)n1 [GW867588] | 0 |
| CC(C)Oc1ccc2c(-c3ccnc(Nc4ccc(N5CCN(C)CC5)cc4)n3)cnn2n1 [GW696155] | 43 |
| CN(C(=O)c1ccc(-c2cc(-c3c[nH]nc3-c3ccccn3)ccn2)cc1)C1CCOCC1 [GW810083] | 2 |
| COc1cc(Nc2nccc(N3CCC(NC(=O)c4cccc(NC(C)=O)c4)C3)n2)cc(OC)c1OC (centres unmarked) [GSK1379754] | 0 |
| O=C(NCCCN1CCOCC1)c1cccc(Nc2nccc(Nc3ccc(Oc4ccccc4)cc3)n2)c1 [GW663929] | 1 |
| COc1cc2c(cc1OC[C@@H](O)CO)ncc1c3ccc(C#N)cc3[nH]c21 | 41 |

| SMILES | %Inh [%] |
| --- | --- |
| COc1ccc(CNC(=O)NC2CCN(c3ccnc(Nc4ccc(OC)cc4)n3)C2)cc1 (centres unmarked) [GSK1379727] | 0 |
| COc1ccc(S(=O)(=O)NC2CCN(c3cc(C)nc(Nc4cccc(C#N)c4)n3)CC2)cc1.O=C(O)C(F)(F)F [GSK1653539] | 25 |
| N#Cc1ccc(-c2cc(-c3c[nH]nc3-c3ccccn3)ccn2)cc1 [GW693028] | 0 |
| c1ccc(-c2cc(-c3c[nH]nc3-c3ccccn3)ccn2)cc1 [GW576604] | 0 |
| NCC(NC(=O)c1cc(-c2cn[nH]c2)c(-c2ccnc3[nH]ccc23)s1)c1ccccc1.O=C(O)C(F)(F)F.O=C(O)C(F)(F)F (centres unmarked) [GSK1325775] | 91.1 |
| Cn1cc(-c2ccc3c(c2)CCN3C(=O)Cc2ccccc2Cl)c2c(N)ncnc21 [GSK2608885] | 25 |
| O=c1cc(N2CCOCC2)nc2n(Cc3cccc(Cl)c3Cl)c(C3CC3)nn12 [GSK2358994] | 27 |
| COc1cc2c(cc1OCCN1CCN(C)CC1)ncc1c3ccc(C#N)cc3[nH]c21 | 20 |
| Cl.Nc1ncnc2occ(-c3ccc(NC(=O)Nc4cc(C(F)(F)F)ccc4F)cc3)c12 [SB-707548] | 40 |
| O=C1Cc2cc(Nc3nc(NCc4cccc(S(=O)(=O)C(F)(F)F)c4)ncc3C(F)(F)F)ccc2N1 | 0 |
| Cc1nnc(-c2ccc(C)c(-c3ccc(C(=O)Nc4ccc(NS(C)(=O)=O)cc4)cc3)c2)o1 [GW702865] | 1 |
| O=c1cc(N2CCOCC2)nc2n(Cc3cccc(F)c3)ccn12 [GSK2297430] | 0 |
| COc1ccc(Nc2nccc(N3CCC(NC(=O)Nc4cccc(C(C)=O)c4)C3)n2)cc1 (centres unmarked) [GSK1379731] | 0 |
| CCCCCc1nc2c(N)ncnc2n1CCCCC [SKF-97255] | 0 |
| Nc1nccc(-c2c(-c3ccc(F)cc3)ncn2C2CCN(CC(F)(F)F)CC2)n1 [SB-236560] | 69 |
| Fc1ccc(-c2ncn(CCCN3CCOCC3)c2-c2cccnc2)cc1 [SB-211743] | 0 |
| O=C(Nc1cccc(-c2nn3ncccc3c2-c2ccnc(Nc3cccc(C(F)(F)F)c3)n2)c1)c1c(F)cccc1F [GSK299495] | 6 |
